# Test results reported in PubChem BioAssay (NCATS).
# Unmarked numbers belong to inactive results. Results filed as inconclusive are left out. Entries that show only a call come without a potency. Activity calls are given as the source filed them. Unless noted, calls come from the whole dose curve; as a rule, active = well fitted curve in the direction sought with a large enough effect; inconclusive = small, poorly fitted or top-dose-only effect, or another doubt; inactive = no such curve, though single readings can be large; an effect the other way counts as inactive or inconclusive.
# What was measured:
# [1] = biological target: ATP-dependent 6-phosphofructokinase (Trypanosoma brucei brucei) (UniProt O15648); experiment: qHTS Assay to Find Inhibitors of T. brucei phosphofructokinase: hit validation (AID 492961);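 note: luminescence reports ADP formed as PFK phosphorylates fructose-6-phosphate with ATP; series mostly up to about 51 µM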
# Sequence of ATP-dependent 6-phosphofructokinase (Trypanosoma brucei brucei) (O15648 whole entry, looked up): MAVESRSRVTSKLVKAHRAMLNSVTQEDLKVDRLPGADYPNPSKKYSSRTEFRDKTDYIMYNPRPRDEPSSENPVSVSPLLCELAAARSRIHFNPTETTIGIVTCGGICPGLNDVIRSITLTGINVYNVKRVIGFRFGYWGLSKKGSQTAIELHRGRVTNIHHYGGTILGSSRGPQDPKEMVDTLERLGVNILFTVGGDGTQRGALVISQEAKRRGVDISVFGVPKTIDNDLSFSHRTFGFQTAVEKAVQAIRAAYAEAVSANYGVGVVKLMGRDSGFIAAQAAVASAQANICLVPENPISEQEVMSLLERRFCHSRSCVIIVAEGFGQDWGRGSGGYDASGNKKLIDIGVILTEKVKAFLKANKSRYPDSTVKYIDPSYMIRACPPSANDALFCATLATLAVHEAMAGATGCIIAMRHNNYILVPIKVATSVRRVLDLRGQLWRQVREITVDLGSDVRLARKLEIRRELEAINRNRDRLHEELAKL
# How it was run: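 In this biochemical qHTS validation, titrated compounds were tested against 1.25 nM PFK with 0.1 mM ATP and 0.5 mM F6P. Percent activity came from controls lacking or containing enzyme.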
# [2] = qHTS Assay for Identification of Small Molecule Inducers of Hypoxia Response (AID 2120; active = well fitted curve in the direction sought with a large enough effect in the signal ratio, with a control signal flat, not every such curve was filed as active; the % refers to the signal ratio)
# How it was run: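 HRE-bla ME-180, 2500 cells/well, 0.5% dialyzed FBS medium; cpd titration, 17 h 37 degrees C; CCF4 2.5 h RT; Ex 405, Em 460/530 ratio -> %Activity, AC50.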
# [3] = biological target: Ubiquitin carboxyl-terminal hydrolase 1 (Homo sapiens) (UniProt O94782); experiment: Inhibitors of USP1/UAF1: Pilot qHTS (AID 504865); note: nearly all actives have a fitted effect of over 35% in size; note: potency is the fitted concentration of half-maximal effect
# Sequence of Ubiquitin carboxyl-terminal hydrolase 1 (Homo sapiens) (O94782 whole entry, looked up): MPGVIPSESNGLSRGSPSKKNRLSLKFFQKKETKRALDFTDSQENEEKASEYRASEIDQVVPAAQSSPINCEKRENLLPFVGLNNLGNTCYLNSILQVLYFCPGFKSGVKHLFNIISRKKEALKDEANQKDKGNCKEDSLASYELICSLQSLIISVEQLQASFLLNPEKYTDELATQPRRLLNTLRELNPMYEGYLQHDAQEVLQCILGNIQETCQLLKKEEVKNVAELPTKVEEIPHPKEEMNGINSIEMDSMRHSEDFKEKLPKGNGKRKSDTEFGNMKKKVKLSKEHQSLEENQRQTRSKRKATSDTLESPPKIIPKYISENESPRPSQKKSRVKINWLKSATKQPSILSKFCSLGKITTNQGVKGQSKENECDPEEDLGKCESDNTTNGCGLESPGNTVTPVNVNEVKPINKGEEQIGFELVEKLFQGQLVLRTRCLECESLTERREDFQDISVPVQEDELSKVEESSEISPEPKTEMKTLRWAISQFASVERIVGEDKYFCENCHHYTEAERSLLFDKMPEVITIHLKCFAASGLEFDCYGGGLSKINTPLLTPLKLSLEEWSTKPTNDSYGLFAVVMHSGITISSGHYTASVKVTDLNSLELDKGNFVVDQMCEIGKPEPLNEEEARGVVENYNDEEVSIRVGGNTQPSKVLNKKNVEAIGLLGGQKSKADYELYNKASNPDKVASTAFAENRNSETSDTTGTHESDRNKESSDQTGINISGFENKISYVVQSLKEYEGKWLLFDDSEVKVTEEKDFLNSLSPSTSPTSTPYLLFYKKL
# How it was run: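 Kinetic fluorescence assay: 1nM USP1/UAF1, 15 min compound preincubation, then 150nM Ub-Rho; 480/540 nm.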
# [4] = qHTS for differential inhibitors of proliferation of Plasmodium falciparum line GB4 (AID 1816);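 note: parasite growth measured after 72 h incubation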
# [5] = qHTS for differential inhibitors of proliferation of Plasmodium falciparum line 3D7 (AID 1876);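 note: parasite growth measured after three days of culture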
# [6] = qHTS for differential inhibitors of proliferation of Plasmodium falciparum line D10 (AID 1877);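 note: parasites grown with compound for 72 h before DNA staining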
# [7] = qHTS for differential inhibitors of proliferation of Plasmodium falciparum line Dd2 (AID 1882);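 note: series mostly up to about 29 µM; compound exposure of 72 h on infected erythrocytes; nearly all actives have a fitted effect of over 65% in size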
# How it was run: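 RBC culture, 0.3% parasitemia / 2.5% Hct final; cpd added by pin tool in DMSO; 72 h, 37 C, 5% CO2; lysis buffer + SYBR Green I, o/n RT dark; FI 485/535; norm. to artemisinin 0.29 uM and DMSO.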
# [8] = qHTS for differential inhibitors of proliferation of Plasmodium falciparum line W2 (AID 1883);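 note: parasites grown with compound for 72 h before lysis and staining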
# [9] = qHTS for differential inhibitors of proliferation of Plasmodium falciparum line HB3 (AID 1886);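 note: parasites grown with compound for 72 h before SYBR Green readout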
# [10] = biological target: Ferritin light chain (Equus caballus) (UniProt P02791); experiment: qHTS Validation Assay for Identification of Novel General Anesthetics (AID 2323); note: series mostly up to about 77 µM
# Sequence of Ferritin light chain (Equus caballus) (P02791 2-175 limits assumed): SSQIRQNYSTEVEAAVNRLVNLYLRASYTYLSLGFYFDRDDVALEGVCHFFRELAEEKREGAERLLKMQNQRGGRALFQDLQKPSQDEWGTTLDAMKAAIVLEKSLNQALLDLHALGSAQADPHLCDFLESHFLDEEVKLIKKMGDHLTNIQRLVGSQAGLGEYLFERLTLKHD
# How it was run: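 Apoferritin from horse spleen (10 uM) was mixed with 1-aminoanthracene at 50% saturation in PBS, then compounds were added. After 10 min at room temperature, fluorescence was read (ex 380 nm, em 535 nm) and normalized to free-probe and complex controls.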
# [11] = biological target: ATP-dependent DNA helicase Q1 (Homo sapiens) (UniProt P46063); experiment: qHTS Validation Assay for Inhibitors of RecQ-Like Dna Helicase 1 (RECQ1) (AID 2353)
# Sequence of ATP-dependent DNA helicase Q1 (Homo sapiens) (P46063 whole entry, looked up): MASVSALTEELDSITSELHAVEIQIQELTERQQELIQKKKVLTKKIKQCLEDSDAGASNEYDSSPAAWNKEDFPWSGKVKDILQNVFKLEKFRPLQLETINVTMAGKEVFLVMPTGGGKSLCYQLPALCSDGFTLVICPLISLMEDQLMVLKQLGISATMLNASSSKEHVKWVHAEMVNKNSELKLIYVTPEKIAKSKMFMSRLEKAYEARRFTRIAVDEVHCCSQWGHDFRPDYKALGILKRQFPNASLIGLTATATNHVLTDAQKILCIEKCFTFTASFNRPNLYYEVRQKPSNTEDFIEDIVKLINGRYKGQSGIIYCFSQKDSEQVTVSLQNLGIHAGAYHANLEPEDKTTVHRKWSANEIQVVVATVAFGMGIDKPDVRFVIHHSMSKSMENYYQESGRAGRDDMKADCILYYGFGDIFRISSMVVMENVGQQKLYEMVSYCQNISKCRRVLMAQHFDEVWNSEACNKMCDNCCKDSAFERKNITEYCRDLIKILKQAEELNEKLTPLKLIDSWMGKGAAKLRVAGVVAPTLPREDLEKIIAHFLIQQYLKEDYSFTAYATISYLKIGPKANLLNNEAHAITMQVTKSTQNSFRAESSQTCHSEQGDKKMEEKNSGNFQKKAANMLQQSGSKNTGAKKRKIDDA
# How it was run: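 RECQ1T1 50 nM; forked duplex (20 bp + 30-nt ss tails) 200 nM, ATP 2 mM final; pH 8.0, 2 mM MgCl2, 2.5 ug/ml poly(dI-dC); 15 min compound preincubation; discontinuous kinetic read over 2 h at RT.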
# [12] = Validation screen for small molecules that induce DNA re-replication in MCF 10A normal breast cells (AID 463097); note: nearly all actives have a fitted effect of over 60% in size
# How it was run: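 DNA re-replication was detected as a rise in nuclei with elevated Hoechst fluorescence after a 48 hr compound exposure of MCF 10A cells at 37 C.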
# [13] = Quantitative high throughput screen for delayed death inhibitors of the malarial parasite plastid, 96 hour incubation (AID 488745); note: series mostly up to about 29 µM; nearly all actives have a fitted effect of over 70% in size
# How it was run: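 Two-generation (96 h) exposure of luciferase-reporter P. falciparum in erythrocytes, 2% hematocrit, 0.1% parasitemia final, 37 C, 5% CO2, RPMI 1640 with 0.5% Albumax. Growth inhibition scored by reduced luminescence.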
# [14] = Quantitative high throughput screen for delayed death inhibitors of the malarial parasite plastid, 48 hour incubation (AID 488752); note: nearly all actives have a fitted effect of over 65% in size
# How it was run: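 Cultures: infected erythrocytes at final 2% hematocrit and 0.1% parasitemia in Albumax-supplemented RPMI. Parasites express integrated firefly luciferase. Incubation with compound lasts 48 h before luminescent detection of remaining reporter activity.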
# [15] = biological target: M-phase phosphoprotein 8 (Homo sapiens) (UniProt Q99549); experiment: qHTS Validation Assay for Inhibitors for MPP8 Chromodomain Interactions with Methylated Histone Tails (AID 488949);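 note: AlphaScreen signal from MPP8 chromodomain bound to biotinylated H3K9me3 peptide; top concentration of the series differs between compounds; nearly all actives have a fitted effect of over 55% in size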
# Sequence of M-phase phosphoprotein 8 (Homo sapiens) (Q99549 whole entry, looked up): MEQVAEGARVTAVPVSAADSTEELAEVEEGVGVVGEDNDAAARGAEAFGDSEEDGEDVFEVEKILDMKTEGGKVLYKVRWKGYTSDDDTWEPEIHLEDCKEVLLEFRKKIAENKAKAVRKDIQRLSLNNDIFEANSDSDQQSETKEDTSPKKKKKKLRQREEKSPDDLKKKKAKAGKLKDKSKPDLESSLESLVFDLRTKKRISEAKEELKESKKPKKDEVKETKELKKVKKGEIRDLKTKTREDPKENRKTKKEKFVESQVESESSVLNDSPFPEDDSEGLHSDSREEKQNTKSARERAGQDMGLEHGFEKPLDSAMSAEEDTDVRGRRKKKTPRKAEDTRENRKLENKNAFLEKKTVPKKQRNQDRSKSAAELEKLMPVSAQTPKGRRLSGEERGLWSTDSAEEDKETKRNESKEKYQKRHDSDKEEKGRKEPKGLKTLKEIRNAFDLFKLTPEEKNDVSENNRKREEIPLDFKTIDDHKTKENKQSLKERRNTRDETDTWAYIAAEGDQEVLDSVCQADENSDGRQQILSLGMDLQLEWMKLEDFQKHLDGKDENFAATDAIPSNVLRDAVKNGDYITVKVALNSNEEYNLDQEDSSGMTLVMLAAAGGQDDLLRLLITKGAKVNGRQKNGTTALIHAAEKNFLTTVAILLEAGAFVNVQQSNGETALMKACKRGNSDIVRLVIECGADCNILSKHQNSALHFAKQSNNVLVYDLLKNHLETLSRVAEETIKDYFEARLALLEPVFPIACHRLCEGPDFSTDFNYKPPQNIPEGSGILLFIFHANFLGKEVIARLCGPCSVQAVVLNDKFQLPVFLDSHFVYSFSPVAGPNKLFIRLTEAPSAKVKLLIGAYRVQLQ
# How it was run: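 Disruption of the preformed MPP8–trimethyl-H3K9 peptide complex (both 50 nM, 30 min, RT) is measured after 30 min compound exposure, using AlphaScreen proximity beads; aurintricarboxylic acid titration serves as plate control.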
# [16] = biological target: Transient receptor potential cation channel subfamily V member 1 (Homo sapiens) (UniProt Q8NER1); experiment: HTS Assay for Compounds that Act as Enhancers of the Vanilloid Receptor 1 (AID 488979)
# Sequence of Transient receptor potential cation channel subfamily V member 1 (Homo sapiens) (Q8NER1 whole entry, looked up): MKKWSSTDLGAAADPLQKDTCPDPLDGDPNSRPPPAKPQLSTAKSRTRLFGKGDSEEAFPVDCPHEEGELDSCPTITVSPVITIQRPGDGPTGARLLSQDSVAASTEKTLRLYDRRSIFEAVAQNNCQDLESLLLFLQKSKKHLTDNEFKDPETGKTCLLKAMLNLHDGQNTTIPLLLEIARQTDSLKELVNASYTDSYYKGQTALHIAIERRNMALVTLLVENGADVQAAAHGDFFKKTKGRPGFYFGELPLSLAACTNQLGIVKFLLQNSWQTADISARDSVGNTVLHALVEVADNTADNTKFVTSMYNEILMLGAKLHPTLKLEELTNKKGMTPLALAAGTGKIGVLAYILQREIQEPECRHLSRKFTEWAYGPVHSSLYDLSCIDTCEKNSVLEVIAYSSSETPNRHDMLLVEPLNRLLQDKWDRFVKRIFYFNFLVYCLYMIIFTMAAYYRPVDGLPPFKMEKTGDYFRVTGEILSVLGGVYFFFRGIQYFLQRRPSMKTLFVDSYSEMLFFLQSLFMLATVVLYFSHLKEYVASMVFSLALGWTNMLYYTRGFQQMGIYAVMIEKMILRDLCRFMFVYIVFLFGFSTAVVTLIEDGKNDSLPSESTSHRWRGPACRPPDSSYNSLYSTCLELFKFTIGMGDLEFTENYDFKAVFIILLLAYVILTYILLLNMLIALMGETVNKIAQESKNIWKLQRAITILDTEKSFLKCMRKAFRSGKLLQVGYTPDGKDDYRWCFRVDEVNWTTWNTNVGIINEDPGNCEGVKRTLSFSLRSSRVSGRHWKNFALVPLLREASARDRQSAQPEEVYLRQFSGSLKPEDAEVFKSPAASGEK
# How it was run: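 Calcium influx kinetics via Fluo-8 (480/520 nm) in TRPV1-expressing cells, 2000/well cultured overnight at 35.5C. Compound-alone read 3 min (agonist phase), followed by EC20 capsaicin challenge for 2 min (enhancer phase).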
# [17] = biological target: Thyrotropin receptor (Homo sapiens) (UniProt P16473); experiment: qHTS Assay for Antagonists of the Thyroid Stimulating Hormone Receptor (AID 488980); note: series mostly up to about 58 µM
# Sequence of Thyrotropin receptor (Homo sapiens) (P16473 whole entry, looked up): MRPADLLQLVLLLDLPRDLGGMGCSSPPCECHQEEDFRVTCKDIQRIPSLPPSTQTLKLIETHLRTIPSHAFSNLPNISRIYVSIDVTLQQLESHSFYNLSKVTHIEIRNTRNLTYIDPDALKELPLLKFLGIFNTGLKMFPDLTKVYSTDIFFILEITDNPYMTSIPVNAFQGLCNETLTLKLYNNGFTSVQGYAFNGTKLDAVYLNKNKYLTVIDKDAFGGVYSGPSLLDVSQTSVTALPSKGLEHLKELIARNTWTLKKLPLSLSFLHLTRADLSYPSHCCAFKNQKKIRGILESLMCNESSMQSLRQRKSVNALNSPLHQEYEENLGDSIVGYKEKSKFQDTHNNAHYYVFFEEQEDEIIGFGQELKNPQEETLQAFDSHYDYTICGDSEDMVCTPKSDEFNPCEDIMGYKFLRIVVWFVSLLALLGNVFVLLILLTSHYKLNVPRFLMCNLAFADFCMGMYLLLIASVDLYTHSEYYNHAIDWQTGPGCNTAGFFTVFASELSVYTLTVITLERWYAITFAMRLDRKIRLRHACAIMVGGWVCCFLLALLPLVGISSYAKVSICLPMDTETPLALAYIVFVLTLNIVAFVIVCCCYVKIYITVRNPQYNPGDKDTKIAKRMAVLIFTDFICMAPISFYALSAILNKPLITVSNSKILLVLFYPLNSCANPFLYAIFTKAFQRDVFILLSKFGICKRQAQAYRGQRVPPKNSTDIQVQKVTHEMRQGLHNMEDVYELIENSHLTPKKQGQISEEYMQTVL
# How it was run: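 Cells expressing human TSHR (HEK293) are dispensed in HBSS/HEPES containing 70 uM RO 20-1724, compound is added, then TSH at EC80 (4 nM final). Antibody in lysis buffer follows, 30 minutes at room temperature before HTRF detection.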
# [18] = biological target: Thyrotropin-releasing hormone receptor (Homo sapiens) (UniProt P34981); experiment: qHTS for Small Molecule Agonists and Allosteric Enhancers of Human TRH Receptor: Validation Screen for Agonists (AID 493127;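 active = calcium activation more than 3 SD above the typical response in the agonist read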;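 note: intracellular calcium rise by fluo-8 fluorescence before TRH EC20 addition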); conditions: TRH receptor agonist cell assay; at 2 µM; active compounds read high
# Sequence of Thyrotropin-releasing hormone receptor (Homo sapiens) (P34981 whole entry, looked up): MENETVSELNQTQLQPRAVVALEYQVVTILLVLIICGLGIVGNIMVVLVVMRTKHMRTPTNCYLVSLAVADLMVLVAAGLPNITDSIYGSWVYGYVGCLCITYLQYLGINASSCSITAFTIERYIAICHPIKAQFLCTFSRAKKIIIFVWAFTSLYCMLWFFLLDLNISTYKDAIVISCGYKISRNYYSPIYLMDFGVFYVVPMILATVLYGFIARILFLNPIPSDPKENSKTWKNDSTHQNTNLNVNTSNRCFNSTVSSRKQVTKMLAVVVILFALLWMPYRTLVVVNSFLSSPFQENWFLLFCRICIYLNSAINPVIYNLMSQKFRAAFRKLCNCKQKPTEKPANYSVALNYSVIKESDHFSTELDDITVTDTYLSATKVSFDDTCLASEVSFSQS
# How it was run: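 Kinetic fluorescence assay of agonist-induced calcium release: overnight-plated TRHR cells, room-temperature fluo-8 loading, baseline then compound addition with per-second reads.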
# [19] = biological target: Galactokinase (Homo sapiens) (UniProt P51570); experiment: qHTS Validation Assay for Inhibitors of Human Galactokinase (GALK) (AID 493189)
# How it was run: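 Compounds were pin-transferred into ATP buffer, then GALK-galactose mix was added (final 5 nM enzyme, 100 uM galactose, 35 uM ATP). After 1 h at room temperature, remaining ATP was measured luminescently.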
# [20] = Validation screen for small molecules that induce DNA re-replication in SW480 colon adenocarcinoma cells (AID 504364)
# How it was run: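 Hoechst-stained SW480 nuclei, imaged at 405 nm excitation after 48 hr compound exposure, were counted for elevated DNA content as the re-replication signal.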
compound,measurement,setting,value
CCCOC(=O)c1ccc(N)cc1,outcome,[1],inactive
CC(=O)OCC(COC(C)=O)OC(C)=O,outcome,[2],inactive
same,outcome,[1],inactive
same,Potency,[3],inactive
O=C1C(c2[nH]c3ccccc3c2O)=Nc2ccccc21,outcome,[2],inactive
N[C@@H](Cc1ccc(O)cc1)C(=O)O,outcome,[1],inactive
CC(=O)Nc1cccc(O)c1,outcome,[2],inactive
same,outcome,[1],inactive
same,Potency,[3],inactive
CCCCCC(C)N (centres undefined),outcome,[1],inactive
CC(=O)SC[C@@H](Cc1ccccc1)C(=O)NCC(=O)OCc1ccccc1,outcome,[1],inactive
CC(=O)OC[C@H]1O[C@@](COC(C)=O)(O[C@H]2O[C@H](COC(C)=O)[C@@H](OC(C)=O)[C@H](OC(C)=O)[C@H]2OC(C)=O)[C@@H](OC(C)=O)[C@@H]1OC(C)=O,outcome,[1],inactive
CCN(CC)C(=O)c1cccc(C)c1,outcome,[2],inactive
same,outcome,[1],inactive
same,Potency,[3],inactive
CCOc1ccc(C(=O)OCCN(CC)CC)cc1,outcome,[1],inactive
CN(C(=O)c1c(O)c2ccccc2n(C)c1=O)c1ccccc1,outcome,[1],inactive
CCCCCCCCCCCCCCCCCCO,outcome,[1],inactive
O[C@@H]1CO[C@H]2[C@@H]1OC[C@@H]2O,outcome,[1],inactive
O=C1c2cccc(O)c2C(=O)c2c(O)cccc21,outcome,[2],inactive
same,outcome,[1],inactive
same,Potency,[3],inactive
CC(=O)Nc1ccccc1,outcome,[2],inactive
same,outcome,[1],inactive
same,Potency,[3],inactive
O=C(O)COC(=O)Cc1ccccc1Nc1c(Cl)cccc1Cl,outcome,[1],inactive
O=C(c1ccccc1)C(O)c1ccccc1 (centres undefined),outcome,[2],inactive
same,outcome,[1],inactive
same,Potency,[3],inactive
CCCCCCCC(=O)OCC(COC(=O)CCCCCCC)OC(=O)CCCCCCC,outcome,[2],inactive
same,outcome,[1],inactive
same,Potency,[3],inactive
CC(=O)Nc1ccc(C(=O)O)cc1,outcome,[2],inactive
same,outcome,[1],inactive
same,Potency,[3],inactive
CC(C)CCOC(=O)c1ccc(N(C)C)cc1,outcome,[1],inactive
O=C(O)c1cc(=O)c2ccccc2o1,outcome,[1],inactive
COc1ccc(O)cc1,outcome,[2],inactive
same,outcome,[1],inactive
same,Potency,[3],inactive
Cc1c(I)c(=O)n(-c2ccccc2)n1C,outcome,[1],inactive
CC(=O)N(CC(O)CO)c1c(I)c(C(=O)NCC(O)CO)c(I)c(C(=O)NCC(O)CO)c1I (centres undefined),outcome,[1],inactive
FC(F)(F)C(Cl)Br (centres undefined),outcome,[2],inactive
same,outcome,[1],inactive
same,Potency,[3],inactive
Cc1cc(C)nc(NS(=O)(=O)c2ccc(N)cc2)n1,outcome,[2],inactive
same,Potency,[3],inactive
O=C(OOC(=O)c1ccccc1)c1ccccc1,outcome,[1],inactive
Cc1cc(=O)[nH]c(=S)[nH]1,outcome,[2],inactive
same,outcome,[1],inactive
same,Potency,[3],inactive
C=CCNC(N)=S,outcome,[2],inactive
same,outcome,[1],inactive
O=C1c2ccccc2C(=O)C1c1ccc(Br)cc1,outcome,[1],inactive
CCCCCC(N)=O,outcome,[2],inactive
same,outcome,[1],inactive
CNc1c2c(nn1C)CCCC2,outcome,[1],inactive
CN1C(C)(C)CCCC1(C)C,outcome,[4],inactive
same,outcome,[5],inactive
same,outcome,[6],inactive
same,outcome,[7],inactive
same,outcome,[8],inactive
same,outcome,[9],inactive
same,outcome,[10],inactive
same,outcome,[11],inactive
same,outcome,[12],inactive
same,outcome,[13],inactive
same,outcome,[14],inactive
same,outcome,[15],inactive
same,outcome,[16],inactive
same,outcome,[17],inactive
same,activation,[18],0.688%
same,outcome,[19],inactive
same,outcome,[20],inactive
same,Potency,[3],inactive
CCCC(O)C(CC)CO (centres undefined),outcome,[2],inactive
same,outcome,[1],inactive
same,Potency,[3],inactive
NC(=O)CC[C@@H](N)C(=O)O,outcome,[1],inactive
same,Potency,[3],inactive
CC(C)(C)C(=O)OCOC(=O)[C@@H]1N2C(=O)[C@@H](NC(=O)[C@H](N)c3ccccc3)[C@H]2SC1(C)C,outcome,[1],inactive
same,Potency,[3],inactive
CC(C)=CCC/C(C)=C/CO,outcome,[1],inactive
same,Potency,[3],inactive
COc1ccc(Cc2cnc(N)nc2N)cc1OC,outcome,[1],inactive
same,Potency,[3],inactive
O=C(O)Cc1ccc(CCNS(=O)(=O)c2ccc(Cl)cc2)cc1,outcome,[1],inactive
same,Potency,[3],inactive
CC(C)CCCC(C)CCCC(C)CCCCC(C)CCCC(C)CCCC(C)C (centres undefined),outcome,[1],inactive
same,Potency,[3],inactive
CC(=O)Oc1cccc(C)c1,outcome,[1],inactive
same,Potency,[3],inactive
OC[C@@H](O)[C@@H](O)[C@H](O)[C@H](O)CO,outcome,[1],inactive
same,Potency,[3],inactive
O=C(O)CNC(=O)c1ccccc1I,outcome,[1],inactive
same,Potency,[3],inactive
O=C(O)Cn1c(C(=O)Nc2nc(-c3ccccc3Cl)cs2)cc2ccccc21,outcome,[1],inactive
same,Potency,[3],79.4 µM (active)
NCc1ccc(S(N)(=O)=O)cc1,outcome,[1],inactive
same,Potency,[3],inactive
CCOc1cc(NC(C)=O)ccc1C(=O)OC,outcome,[1],inactive
same,Potency,[3],inactive
O=C(NCCCN1CCOCC1)c1ccc(Cl)cc1,outcome,[1],inactive
same,Potency,[3],inactive
CCS(=O)(=O)CCn1c([N+](=O)[O-])cnc1C,outcome,[1],inactive
same,Potency,[3],inactive
Cc1cccc(C(=O)O)c1O,outcome,[1],inactive
same,Potency,[3],inactive
COc1ccc2cc(CCC(C)=O)ccc2c1,outcome,[1],inactive
same,Potency,[3],inactive
CC(=O)Oc1cccc(O)c1,outcome,[1],inactive
same,Potency,[3],inactive
Cc1c(C)c2c(c(C)c1OC(=O)c1cccnc1)CC[C@@](C)(CCC[C@H](C)CCC[C@H](C)CCCC(C)C)O2,outcome,[1],inactive
same,Potency,[3],inactive
